Measurements from ChEMBL document CHEMBL3988442, “University of Dundee, Small-Polar-MMV Screening Library” (2021).
For some assays here: Entries with a potency or affinity are not part of this list.

Columns and labels:
Parameters in all cases: scale not given: direction of the effect not stated beside the values
[1] = target: Protein translocase subunit SecA (Escherichia coli (strain K12)) (UniProt P10408); experiment: Assay to Identify E. coli SecA ATPase Inhibitors; format: functional; conditions: 30 µM
Chain of Protein translocase subunit SecA (Escherichia coli (strain K12)) (P10408 whole entry): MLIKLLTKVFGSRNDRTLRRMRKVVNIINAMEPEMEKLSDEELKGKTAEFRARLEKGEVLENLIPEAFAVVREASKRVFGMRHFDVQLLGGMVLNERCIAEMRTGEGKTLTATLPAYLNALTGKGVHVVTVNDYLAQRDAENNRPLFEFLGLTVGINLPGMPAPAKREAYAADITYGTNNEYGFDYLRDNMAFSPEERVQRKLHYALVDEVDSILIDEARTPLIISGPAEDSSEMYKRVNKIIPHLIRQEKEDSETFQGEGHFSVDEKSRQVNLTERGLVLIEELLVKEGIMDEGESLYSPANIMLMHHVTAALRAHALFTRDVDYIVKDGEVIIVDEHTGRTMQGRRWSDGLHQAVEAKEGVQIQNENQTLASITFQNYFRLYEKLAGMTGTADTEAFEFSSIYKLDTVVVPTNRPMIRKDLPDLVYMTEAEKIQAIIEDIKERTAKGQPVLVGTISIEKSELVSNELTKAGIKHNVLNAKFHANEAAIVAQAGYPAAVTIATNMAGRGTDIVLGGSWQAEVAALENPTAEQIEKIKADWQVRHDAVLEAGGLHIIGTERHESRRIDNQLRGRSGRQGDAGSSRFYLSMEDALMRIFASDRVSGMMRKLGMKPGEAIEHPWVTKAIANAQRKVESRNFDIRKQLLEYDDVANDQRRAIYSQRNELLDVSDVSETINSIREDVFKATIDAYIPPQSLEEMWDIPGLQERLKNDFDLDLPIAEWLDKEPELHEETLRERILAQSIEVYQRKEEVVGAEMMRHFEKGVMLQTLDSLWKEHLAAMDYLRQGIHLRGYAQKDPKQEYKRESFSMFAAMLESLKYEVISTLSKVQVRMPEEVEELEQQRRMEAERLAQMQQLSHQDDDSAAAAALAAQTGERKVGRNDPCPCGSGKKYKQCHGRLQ

[2] = target: T1, Ubiquitin-activating enzyme e1, putative (Leishmania donovani (strain BPK282A1)) (UniProt E9BSI1); experiment: Leishmania donovani Ubiquitin Activating Enzyme (LdE1); format: functional; conditions: 30 µM
T1 sequence (whole entry): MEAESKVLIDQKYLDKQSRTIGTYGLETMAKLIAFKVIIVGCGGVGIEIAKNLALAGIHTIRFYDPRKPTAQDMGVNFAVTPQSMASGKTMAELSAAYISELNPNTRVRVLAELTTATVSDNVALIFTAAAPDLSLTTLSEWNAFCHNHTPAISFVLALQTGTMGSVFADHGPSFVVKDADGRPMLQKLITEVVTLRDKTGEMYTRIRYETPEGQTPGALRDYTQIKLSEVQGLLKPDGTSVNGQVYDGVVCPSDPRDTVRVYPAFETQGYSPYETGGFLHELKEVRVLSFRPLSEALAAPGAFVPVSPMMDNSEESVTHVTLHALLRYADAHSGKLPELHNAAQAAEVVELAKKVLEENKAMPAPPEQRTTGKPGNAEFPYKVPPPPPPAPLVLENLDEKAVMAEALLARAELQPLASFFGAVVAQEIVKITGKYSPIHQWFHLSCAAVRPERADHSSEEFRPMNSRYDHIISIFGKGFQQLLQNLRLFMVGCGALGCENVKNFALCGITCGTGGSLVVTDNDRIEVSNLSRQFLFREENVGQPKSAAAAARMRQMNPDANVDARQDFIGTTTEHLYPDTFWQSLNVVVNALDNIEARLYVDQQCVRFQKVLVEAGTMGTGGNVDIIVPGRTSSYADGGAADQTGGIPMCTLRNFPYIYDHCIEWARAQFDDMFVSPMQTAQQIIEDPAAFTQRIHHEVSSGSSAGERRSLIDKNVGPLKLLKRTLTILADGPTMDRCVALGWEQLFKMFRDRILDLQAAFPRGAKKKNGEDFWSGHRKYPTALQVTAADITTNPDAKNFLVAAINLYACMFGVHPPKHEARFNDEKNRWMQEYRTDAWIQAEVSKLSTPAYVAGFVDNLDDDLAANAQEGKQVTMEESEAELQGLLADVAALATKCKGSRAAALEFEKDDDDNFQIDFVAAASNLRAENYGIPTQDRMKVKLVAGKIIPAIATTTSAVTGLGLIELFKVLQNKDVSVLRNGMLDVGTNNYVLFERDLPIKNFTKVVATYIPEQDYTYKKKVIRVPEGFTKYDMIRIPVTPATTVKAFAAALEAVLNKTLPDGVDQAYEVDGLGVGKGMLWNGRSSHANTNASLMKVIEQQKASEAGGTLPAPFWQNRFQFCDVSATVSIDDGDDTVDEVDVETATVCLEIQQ

[3] = target: AMP-activated protein kinase, AMPK (Homo sapiens) (UniProt P54646+O43741+P54619+Q9UGJ0+Q9Y478+Q13131+Q9UGI9); experiment: AMP-dependent Kinase enzyme assay. An in vitro enzyme assay that detects ADP turnover that is directly proportional to AMPK activity. This uses naive AMPK that is activated during the assay with MK-8722; format: functional; conditions: 30 µM
[4] = target: Sialic acid-binding Ig-like lectin 9 (Homo sapiens) (UniProt Q9Y336); experiment: Hs-Siglec9 ALPHAscreen SOP 20170721; conditions: 10 µM
Chain of Sialic acid-binding Ig-like lectin 9 (Homo sapiens) (Q9Y336 whole entry): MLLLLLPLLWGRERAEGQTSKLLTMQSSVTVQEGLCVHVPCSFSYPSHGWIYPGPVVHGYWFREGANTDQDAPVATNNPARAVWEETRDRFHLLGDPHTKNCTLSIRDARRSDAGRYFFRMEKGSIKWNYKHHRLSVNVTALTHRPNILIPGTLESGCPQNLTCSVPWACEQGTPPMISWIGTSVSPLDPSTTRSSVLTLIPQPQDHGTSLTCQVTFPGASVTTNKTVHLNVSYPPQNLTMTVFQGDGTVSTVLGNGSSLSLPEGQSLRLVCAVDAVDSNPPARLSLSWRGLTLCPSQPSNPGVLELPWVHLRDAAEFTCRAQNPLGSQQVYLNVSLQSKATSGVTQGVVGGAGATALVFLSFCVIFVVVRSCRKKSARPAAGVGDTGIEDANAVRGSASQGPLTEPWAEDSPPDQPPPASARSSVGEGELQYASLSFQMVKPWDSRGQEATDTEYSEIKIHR

Trypanosoma cruzi = experiment: Trypanosoma cruzi phosphomannomutase and mannose-1-phosphate guanylyltransferase assay; format: functional; conditions: 10 µM
[5] = target: T2, Arginase-2, mitochondrial (Homo sapiens) (UniProt P78540); experiment: in vitro enzyme assay to detect the production of urea directly proportional to the activity of Arginase II; format: functional; conditions: 33.3 µM; also: in the data most compounds retested in dose-response had high values
T2 sequence (whole entry): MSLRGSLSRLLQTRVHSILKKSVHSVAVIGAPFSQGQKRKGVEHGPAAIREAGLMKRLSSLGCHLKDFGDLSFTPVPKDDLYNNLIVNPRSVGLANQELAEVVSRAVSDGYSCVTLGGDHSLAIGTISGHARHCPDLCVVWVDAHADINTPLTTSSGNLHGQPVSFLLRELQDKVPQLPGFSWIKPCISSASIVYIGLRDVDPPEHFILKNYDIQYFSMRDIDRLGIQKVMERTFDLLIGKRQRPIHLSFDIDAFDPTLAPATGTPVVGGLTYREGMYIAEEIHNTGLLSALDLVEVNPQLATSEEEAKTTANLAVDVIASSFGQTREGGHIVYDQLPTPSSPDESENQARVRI

[6] = target: T3, Proteasome subunit beta (Trypanosoma cruzi) (UniProt O96673); experiment: Trypanosoma cruzi proteasome chymotrypsin-like activity (TcProtChymo) assay.; also: in the data most compounds retested in dose-response had high values; format: functional; conditions: 9.37 µM
T3 sequence (whole entry): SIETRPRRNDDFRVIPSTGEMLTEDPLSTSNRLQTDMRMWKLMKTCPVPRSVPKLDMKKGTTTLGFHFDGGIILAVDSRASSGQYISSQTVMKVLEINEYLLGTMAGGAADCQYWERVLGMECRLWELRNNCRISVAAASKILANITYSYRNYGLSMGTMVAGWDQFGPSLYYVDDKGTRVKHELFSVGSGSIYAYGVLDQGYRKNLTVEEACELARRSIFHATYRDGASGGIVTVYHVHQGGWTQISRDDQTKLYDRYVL

Homo sapiens = species on record: Homo sapiens; experiment: To identify inhibition of the IFN signalling (Jak-Stat) pathway via expression of an eGFP reporter gene under the control of an IFN-stimulated response element (ISRE) containing MxA promoter.; format: functional; conditions: 30 µM
[7] = target: T4, Tyrosyl-tRNA synthetase, putative (Trypanosoma cruzi (strain CL Brener)) (UniProt Q4DSP6); experiment: Trypanosoma cruzi tyrosyl tRNA synthetase (TcYRS) _High Tyrosine SOP; format: functional; conditions: 30 µM; also: in the data most compounds retested in dose-response had high values
T4 sequence (whole entry): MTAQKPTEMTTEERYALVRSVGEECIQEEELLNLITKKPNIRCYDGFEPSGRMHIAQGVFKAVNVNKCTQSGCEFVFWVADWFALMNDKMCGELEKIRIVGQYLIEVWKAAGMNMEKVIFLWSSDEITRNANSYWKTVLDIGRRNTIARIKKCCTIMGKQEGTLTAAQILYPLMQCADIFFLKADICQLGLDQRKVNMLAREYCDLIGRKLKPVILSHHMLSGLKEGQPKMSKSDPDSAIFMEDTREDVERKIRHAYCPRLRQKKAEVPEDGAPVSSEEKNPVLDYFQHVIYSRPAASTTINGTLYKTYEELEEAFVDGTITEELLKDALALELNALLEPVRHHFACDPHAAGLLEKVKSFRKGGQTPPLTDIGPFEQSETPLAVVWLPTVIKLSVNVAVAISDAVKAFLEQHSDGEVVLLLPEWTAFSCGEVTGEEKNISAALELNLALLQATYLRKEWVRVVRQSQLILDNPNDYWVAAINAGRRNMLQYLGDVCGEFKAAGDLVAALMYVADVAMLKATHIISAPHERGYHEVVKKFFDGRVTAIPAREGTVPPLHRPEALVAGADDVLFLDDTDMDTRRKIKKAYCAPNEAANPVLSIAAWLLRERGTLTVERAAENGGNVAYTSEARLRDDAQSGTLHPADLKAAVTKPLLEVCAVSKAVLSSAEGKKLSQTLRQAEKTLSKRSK

[8] = target: T4, Tyrosyl-tRNA synthetase, putative (Trypanosoma cruzi (strain CL Brener)); experiment: Trypanosoma cruzi tyrosyl tRNA synthetase (TcYRS) SOP; format: functional; conditions: 30 µM
[9] = target: Chromo domain-containing protein 1 (Saccharomyces cerevisiae (strain ATCC 204508 / S288c) (Baker's yeast)) (UniProt P32657); experiment: ScCHD-1 Enzyme Inhibition Assay; format: functional; conditions: 30 µM; also: in the data most compounds retested in dose-response had high values
Chain of Chromo domain-containing protein 1 (Saccharomyces cerevisiae (strain ATCC 204508 / S288c) (Baker's yeast)) (P32657 whole entry, the tested form may be a part): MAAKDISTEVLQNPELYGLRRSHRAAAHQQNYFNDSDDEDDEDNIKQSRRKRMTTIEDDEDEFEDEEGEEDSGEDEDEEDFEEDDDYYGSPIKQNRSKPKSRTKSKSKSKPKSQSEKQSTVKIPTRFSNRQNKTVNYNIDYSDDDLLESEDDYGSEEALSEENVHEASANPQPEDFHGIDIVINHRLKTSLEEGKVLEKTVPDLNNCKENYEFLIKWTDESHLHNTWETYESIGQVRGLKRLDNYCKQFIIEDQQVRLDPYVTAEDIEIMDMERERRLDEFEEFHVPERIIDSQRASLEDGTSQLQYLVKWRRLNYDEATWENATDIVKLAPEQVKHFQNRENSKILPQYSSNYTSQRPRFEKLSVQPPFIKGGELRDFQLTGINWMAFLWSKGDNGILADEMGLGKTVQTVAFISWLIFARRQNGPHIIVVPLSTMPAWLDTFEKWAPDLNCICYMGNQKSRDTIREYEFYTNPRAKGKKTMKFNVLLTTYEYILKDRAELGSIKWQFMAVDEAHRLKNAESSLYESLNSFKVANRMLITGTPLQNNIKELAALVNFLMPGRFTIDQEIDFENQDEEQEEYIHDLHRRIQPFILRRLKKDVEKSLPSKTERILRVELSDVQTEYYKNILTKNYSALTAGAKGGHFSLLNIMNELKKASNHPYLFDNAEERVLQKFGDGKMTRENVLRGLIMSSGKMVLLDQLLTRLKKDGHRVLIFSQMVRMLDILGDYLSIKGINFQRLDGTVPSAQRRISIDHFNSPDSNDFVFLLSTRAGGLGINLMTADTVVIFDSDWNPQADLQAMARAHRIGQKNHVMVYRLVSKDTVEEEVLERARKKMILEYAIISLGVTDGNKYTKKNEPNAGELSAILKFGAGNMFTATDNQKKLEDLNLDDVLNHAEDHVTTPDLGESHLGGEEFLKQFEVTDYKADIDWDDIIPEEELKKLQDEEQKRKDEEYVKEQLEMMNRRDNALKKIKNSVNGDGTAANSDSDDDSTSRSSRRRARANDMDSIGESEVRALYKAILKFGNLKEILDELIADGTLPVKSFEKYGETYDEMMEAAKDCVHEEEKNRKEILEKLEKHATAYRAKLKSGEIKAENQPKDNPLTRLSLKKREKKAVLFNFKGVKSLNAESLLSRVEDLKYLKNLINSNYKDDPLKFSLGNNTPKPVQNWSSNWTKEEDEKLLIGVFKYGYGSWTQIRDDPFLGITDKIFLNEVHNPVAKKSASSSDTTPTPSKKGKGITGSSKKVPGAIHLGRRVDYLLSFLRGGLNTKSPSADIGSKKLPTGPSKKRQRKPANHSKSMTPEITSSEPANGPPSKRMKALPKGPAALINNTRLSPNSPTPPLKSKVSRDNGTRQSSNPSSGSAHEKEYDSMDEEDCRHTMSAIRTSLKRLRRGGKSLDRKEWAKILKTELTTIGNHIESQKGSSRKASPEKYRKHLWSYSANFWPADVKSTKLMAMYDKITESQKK

Structure (SMILES)	Percent Effect [1] [%]	Percent Effect [2] [%]	Percent Effect [3] [%]	Percent Effect [4] [%]	Percent Effect (Trypanosoma cruzi) [%]	Percent Effect [5] [%]	Percent Effect [6] [%]	Percent Effect (Homo sapiens) [%]	Percent Effect [7] [%]	Percent Effect [8] [%]	Percent Effect [9] [%]
COc1c(CNCc2ccc(CN(C)C)cc2)c(C(C)C)nn1C	2.77	-5.26	5.16	1.34	-1.5	3.45	2.34	11.8	-0.49	4.88	-1.54
COc1ncccc1NC(=O)C1CCN(S(C)(=O)=O)CC1	-2.31	15.6	-6.01	4.87	0.749	-0.356	6.42	15.1	6.8	21.9	-9.19
CCc1nccn1C1CCCN(C(=O)Cc2cn3ccccc3n2)C1 (configuration not stated)	-4.36	8.86	-1.52	-5.05	3.18	-1.5	13.2	17.9	-1.04	10.1	-29
CCNc1cc2c(nn1)CCN(C(=O)Cc1c(C)noc1C)C2	-9.15	7.89	9.72	1.08	-5.51	0.719	3.47	6.32	0.493	1.24	3.07
CC(=O)Nc1c(C)cnn1Cc1cc(F)ccc1F	-3.16	0	0.653	2.06	-3.99	1.56	2.09	12.2	2.73	6.17	-0.196
Cc1nn(C)c2cn(C(C)C(=O)NCc3cccnc3)nc12 (configuration not stated)	-2.07	14.7	-8.7	5.87	1.77	-6.16	17.9	20.4	-4.23	10.3	-9.99
O=C(c1ccc[nH]1)N1C[C@H]2CC[C@@H]1CN(c1ncccn1)C2	-5.19	5.2	7.19	11.1	2.26	-9.65	6.49	-14.3	6.45	13.6	-0.0272
O=C(NCc1nnc2n1CCC2)N(Cc1ccco1)C1CC1	-0.0964	8.11	-2.14	3.8	-2.12	-2.86	20.3	14.6	3.7	12.2	-2.31
CCOC(C)c1nc(CN2CCN(c3nccc(C)n3)CC2)cs1 (configuration not stated)	-1.18	0	-0.85	-1.42	0.386	-0.476	10.2	-0.937	-3.7	2.44	-2.47
Cc1nc(CNCC2CCCN2c2cccnn2)cs1 (configuration not stated)	-2.04	-2.63	1.93	0.202	-3.38	6.51	-1.84	14.7	2.45	0	4.5
CCOCCCNC(=O)c1ccccc1S(C)(=O)=O	-4.36	0	7.43	5.86	2.82	-8.28	11.6	-12.4	1.06	5.2	0.767
COCCN1CCc2cc(C(=O)N(C)C)c(NCC3CC3)nc2CC1	-8.99	2.7	1.27	-1.99	-5.38	-1.24	8.5	-19.8	2.15	11.1	-0.0365
CC(=O)NCCc1ccc(C(=O)N2CCCC2c2cnn(C)c2)cc1 (configuration not stated)	-1.4	21.1	-6.64	-8.62	2.89	-3.6	11.9	1.72	4.43	16.1	-8.59
COc1cccc(CN(C)Cc2ccc(C#N)cc2)c1OC	-2.85	-5.41	2.32	-6	0.586	-1.67	7.86	-3.25	4.95	-3.66	-5.17
O=C(COc1ccccc1)N1CCC[C@]2(C[C@H](OCC3CC3)CO2)C1	-0.456	7.79	0.996	-3.06	-3.45	14.8	22.1	3.98	8.47	16.7	-7.91
Cc1cc(CNC2CCCN(c3cccnn3)C2)no1 (configuration not stated)	-0.548	-2.6	-12.2	5.49	0.885	-5.52	15.5	18.9	5.38	13.6	-2.81
Cc1cc(C[C@@H]2COC[C@@H]2NC(=O)CN2CCCN(C)CC2)on1	-3.19	16.4	2.04	6.47	6.27	4.54	13.3	4.37	8.6	-55	-6.96
CCC(=O)N1CCc2nc3cc(OC)c(OC)cc3c(=O)n2CC1	-8.64	9.46	-6.48	12.5	5.34	-1.62	8.58	6.53	2.15	11.7	-28.2
O=C(c1cccc(NCCO)c1)N1CCOCC1	0.755	13	-9.18	2.34	-2.46	-5.52	19.3	28.8	2.15	11.1	-2.11
O=C1CCC2(CCCN(c3ncc(F)cn3)CC2)N1CC1CC1 (configuration not stated)	-4	7.79	3.94	5.12	1.08	5.81	12.7	14.5	6.35	16.7	-4.57
CC(NC1(CNC(=O)C(C)(C)C#N)CCOCC1)c1ccccc1 (configuration not stated)	-11.4	0	-1.47	-3.49	-3.03	-1.74	4.89	7	-7.53	-3.7	-3.14
COc1ccccc1C(O)CNC(=O)NCc1cccnc1OC (configuration not stated)	-5.38	12.7	3.02	-9.15	-7.84	-0.38	6.63	30.3	1.48	13.9	-5.07
